# Compounds without any hit were thinned out: in the full panel of roughly 79,000, 15% have a hit. A number with no mark means an inactive call. Activity calls are given as the source filed them. Cut-off read from the data, not from the text of the source: active = growth inhibition above about 70%; inactive = the rest.
# Columns and labels:
# [1] = NCI Yeast Anticancer Drug Screen. Data for the rad50 strain (AID 155);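 note: 0% = growth of vehicle-only cultures of the same strain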; details: S. cerevisiae rad50 strain growth inhibition; at 50.0 µM; stronger effect = higher value
# In short: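 Yeast carrying a defined DNA repair defect were exposed to test compounds, and growth was compared with vehicle-treated controls to give percent inhibition.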
# [2] = NCI Yeast Anticancer Drug Screen. Data for the mec2-1 strain (AID 157); details: S. cerevisiae mec2-1 strain, at 50.0 µM, stronger effect = higher value
# In short: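 Yeast mec2-1 mutant treated with compound. Readout: growth inhibition vs vehicle controls.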
# [3] = NCI Yeast Anticancer Drug Screen. Data for the sgs1 mgt1 strain (AID 161);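 note: 0% = growth of cultures given vehicle only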; details: S. cerevisiae sgs1 mgt1 strain, at 50.0 µM, stronger effect = higher value
# In short: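 Inhibition of yeast growth, normalised to vehicle-treated controls, is reported for a strain bearing genetic alterations in DNA damage repair.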
# [4] = NCI Yeast Anticancer Drug Screen. Data for the cln2 rad14 strain (AID 165);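 note: 0% = growth equal to vehicle treated cultures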; details: S. cerevisiae cln2 rad14 strain, at 50.0 µM, stronger effect = higher value
# In short: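 cln2 rad14 yeast strain; compound exposure; growth inhibition read vs vehicle controls.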
# [5] = NCI Yeast Anticancer Drug Screen. Data for the bub3 strain (AID 167); details: S. cerevisiae bub3 mutant strain, at 50.0 µM, stronger effect = higher value
# In short: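 Compounds were applied to a genetically altered yeast strain carrying a cell-cycle control defect. Growth inhibition was scored against vehicle-treated controls.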
# [6] = NCI Yeast Anticancer Drug Screen. Data for the mlh1 rad18 strain (AID 175); details: S. cerevisiae mlh1 rad18 strain growth inhibition; at 50.0 µM; stronger effect = higher value
# In short: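 Yeast w/ defined DNA-repair lesions; compound exposure; growth vs vehicle controls → % inhibition.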
SMILES,growth inhibition [1] [%],growth inhibition [2],growth inhibition [3] [%],growth inhibition [4],growth inhibition [5],growth inhibition [6]
CC(=O)c1cccc(N)c1,-26.9,-5.75%,-20.4,-23.3%,-15.8%,3.1%
Cc1nc(SCC(=O)Nc2ccc(Cl)cc2)c2sc(=S)n(-c3ccccc3)c2n1,-14.2,4.6%,-1.25,2.35%,-4.4%,5.4%
NC(CO)CSCc1ccccc1 (centres undefined),1.65,1.6%,11.6,-4.4%,13.3%,-0.65%
O=[N+]([O-])c1ccc(Sc2c3ccccc3nc3ccccc23)cn1,21.1,27.4%,-12.5,7.65%,-14.8%,-18.4%
CC1(C)OC2C(C3N(c4ccccc4)CCN3c3ccccc3)OC(n3ccc(=O)[nH]c3=O)C2O1 (centres undefined),-37.4,-5.85%,-8.35,14.1%,-2.5%,-12.7%
C1CSCC2(COC2)CSCCSCC2(COC2)CS1,-23.1,-13.4%,-18.9,-3.05%,-7.35%,-18.6%
COc1cc2c(c(OC)c1OC)-c1ccc(OC)c(=O)cc1C(NC(=O)COc1ccccc1)CC2 (centres undefined),16.5,-28.6%,15.2,11.2%,6.95%,14.6%
O=C(NCc1ccccc1)/C(=C/c1ccc2c(c1)OCO2)NC(=O)c1ccccc1,-42,-50.1%,-28.5,-6.2%,-15.2%,-22.2%
CN(C)C1=CC(=O)NC(c2ccccc2)C1 (centres undefined),-10.6,-17.4%,-10.6,-14.2%,-3.45%,-11.6%
O=C(O)COc1cccc(O)c1,-26.4,-24.2%,-39.6,-13.1%,-27.9%,-20.1%
CCCCCCC(C)C(CC)(C(=O)OCC)C(=O)OCC (centres undefined),-16.1,6.55%,-0.2,12.1%,-14.3%,7.65%
CSC(SC)=C1CCCC(=C(SC)SC)C1=O,-6.95,-9.3%,-9.55,6.95%,-0.45%,-8.9%
OCc1ccccc1CN1CCCC1,8.65,1.15%,17.8,-40.1%,8.1%,-14.3%
O=C1CCN2CCC(=O)c3c(Cl)ccc1c32,8.05,13.3%,8.5,13.8%,14.1%,16.9%
Cc1cccnc1C,16.9,-7.25%,-16.2,24.4%,14.4%,7.85%
COC(=O)C1(CC(=O)c2ccncc2)NC(=S)NC(=O)C1C#N (centres undefined),2,-11.8%,-19.1,-22.4%,-22.8%,-5.75%
C[N+]1(C)CCC(O)CC1,-5.5,7.2%,-3.1,-13.4%,14.9%,1%
CC(=O)OCC(OC(C)=O)C1OC2OC(C)(C)OC2C1OS(C)(=O)=O (centres undefined),15.2,10.3%,17.6,-27.6%,28.6%,4.95%
CNC1(C(N)=O)CCN(Cc2ccccc2)CC1,-14.7,-10.3%,-25.8,0.75%,-3.6%,-8.35%
O=C1OCc2cccc3c2-c2c1cccc2C(=O)OC3,-3,-5.7%,-4.8,16.2%,-12.5%,6.7%

SMILES,growth inhibition [1] [%],growth inhibition [2],growth inhibition [3] [%],growth inhibition [4],growth inhibition [5],growth inhibition [6]
O=[N+]([O-])c1ccc(C2ON2C2CCCCC2)cc1 (centres undefined),-0.75,-2.55%,18.7,-22.3%,-10.8%,5.3%
OCC1NCCC(O)C1OC1OC(CO)C(O)C(O)C1O (centres undefined),5.25,-22.1%,-0.65,-2.75%,-5.7%,-18.6%
COC1C(/C=[N+](\C)[O-])OC2OC(C)(C)OC21 (centres undefined),10.2,-9.5%,-12.8,-26.1%,17.6%,12.8%
CCCCCCCCCCCCN1CCCN(CCCCCCCCCCCC)CC1,56.7,99.2% (active),7.45,96.7% (active),98.7% (active),99.2% (active)
CCOC(=O)N1CCN(Cc2cc(=O)n3ccc(C)cc3n2)CC1,21.8,2.8%,3.7,12.5%,17.4%,22.1%
CC(=O)Nc1cccc(N=NN(C)C)c1,14.2,14.1%,39,20.5%,34.4%,29.6%
COc1ccc(S(=O)(=O)N/N=C/C(=O)OCOC(=O)C(C)(C)C)cc1,1.55,-11.8%,-5.1,8.55%,-25.9%,19.1%
CC1CCCCC1(C)O (centres undefined),23.9,34.6%,-19.4,1.75%,9%,11.4%
c1ccc(C2=C(c3ccccn3)N=c3ccccc3=c3ccccc3=N2)nc1,2.4,14.2%,-1.15,-48.6%,3.65%,-8.9%
Cc1cc2[nH]c3c(C#N)c4c(c(=O)n3c2cc1C)CCCC4,10.1,18.5%,-7,2.75%,-5.85%,-22.1%
O=C1c2ccccc2C(=O)N1NC1=NCCN1,-12.6,-13.3%,-13.1,11.8%,5.5%,-1.8%
Cc1nc(-c2ccccc2)oc1-c1ccccc1,8.6,-1.5%,-1.7,6.95%,0.05%,-4.35%
CN(CC(N)=O)C(=O)c1cnc2ccccc2c1,9.65,18.6%,-1.05,8.05%,14.1%,0.4%
CC(/C=C1\N=C(c2ccccc2)OC1=O)=C\c1ccccc1,-40,-22.1%,-33.5,9.2%,-35.4%,-28.9%
O=C(NC1CCCCC1)N(C(=O)C(F)(F)F)C1CCCCC1,9.05,3.6%,-5.15,9.8%,-2.4%,14.7%
O=C(CCS(=O)(=O)CCC(=O)c1cccs1)c1cccs1,4.2,10.3%,1.9,-4.15%,-3.55%,15.6%
O=c1[nH]c2ccccc2[nH]1,-18.8,-14.9%,-7.6,-28%,-13.2%,-14.4%
CCOC(=O)C[N+]1(C)CCC(O)CC1 (centres undefined),3.15,26.1%,-2.55,-0.45%,16.6%,7.55%
CN(C)CCNC(=O)c1ccc2nc3c(nc2c1)C(=O)c1ccccc1-3,-9.4,-2.85%,31.3,36.8%,3.6%,15.9%

# Source: PubChem BioAssay (NCI)
